Most compounds without a hit are left out; they make up all but 2.1% or so of the library.
ugtP null kill = growth inhibition of ugtP-null S. aureus, primary screen, RN4220 ugtP deletion, OD600. 16 h. growth inhibition, % (test concentration not listed). 330,000 compounds, 0.54% hits; in the data active = growth inhibition above about 68%;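 also: plate controls were untreated wells for no effect and antibiotic for full effect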
CCHFV vOTU inh = CCHFV vOTU protease inhibitors, primary screen, biochemical, Pep-AMC substrate, fluorescence | inhibition, % at 11.5 µM | 370,000 compounds, 0.55% hits | Crimean-Congo hemorrhagic fever virus L polyprotein viral ovarian tumor (vOTU) protease …; in the data active = inhibition above about 30%; also: 0% = vehicle wells with enzyme and 100% = no enzyme wells
PfHsp40 rescue = rescue of yeast from PfHsp40 toxicity, primary screen, S. cerevisiae, ATP luminescence; growth rescue, % at 12.5 µM; 340,000 compounds, 0.68% hits; S. cerevisiae expressing PfHsp40, growth rescue; in the data active = growth rescue above about 28%, passing the limit was not always enough; inconclusive = no clear call, values can overlap the other calls;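 also: yeast W303a lacking pdr1 and pdr3 grown in galactose medium; growth measured after three days at 30 °C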
RN4220 kill = growth inhibition of S. aureus RN4220, primary screen, OD600 | 16 h | 330,000 compounds, 0.33% hits | inhibition, % (test concentration not listed); in the data active = inhibition above about 85%;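 also: plate controls were untreated cells for no effect and reference antibiotic for full effect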
PrP UTR inh = inhibition of PrP 5' UTR reporter expression; cell-based PrP 5' UTR mRNA reporter, plate reader; inhibition, % (no concentration beside the values); 340,000 compounds, 0.35% hits; AID 488862, 2010; in the data active = inhibition above about 52%; also: 0 = median of the neutral control wells
PrPC surface inh = inhibitors of human cell surface prion protein PrPC, primary screen, cell-based, TR-FRET | Major prion protein (Homo sapiens), P04156 | TR-FRET read-out | inhibition, % at 13.8 µM | 370,000 compounds, 0.43% hits; in the data active = inhibition above about 24%; also: 0% = median of the test wells and 100% = reference compound wells
The depositor's hits bear a star; ? = inconclusive; nt = no result given.

SMILES	ugtP null kill	CCHFV vOTU inh	PfHsp40 rescue	RN4220 kill	PrP UTR inh	PrPC surface inh
C=C1C(C)C2C(Cc3ccccc3)NC(=O)[C@]23OC(=O)C=CC(O)CCCC(C)CC=CC3C1O (stereo partly specified)	4.0	nt	nt	8.1	nt	nt
COc1ccc(-c2sc3ccccc3c2C#CCO)cc1	nt	6.0	31.4*	nt	-11.9	-9.8
Cc1c(N=C(N)N=C(N)Nc2ccccc2)c(=O)n(-c2ccccc2)n1C	5.7	nt	nt	4.2	nt	nt
O=C(COC(=O)c1ccc([N+](=O)[O-])s1)NNC(=O)c1ccccc1	10.2	nt	-0.3	5.8	-18.8	nt
CC(=O)Oc1ccccc1C(=O)Oc1ccc(C=Nn2cnnc2)cc1	-8.2	nt	nt	-5.0	nt	nt
CCOc1ccc(C(=S)N2CCCC2)cc1OCC	0.0	-9.6	-2.5	4.0	-26.9	-3.9
O=S1(=O)C=C(Sc2nc3cc(Cl)ccc3o2)c2ccccc21	90.6*	nt	1.0	42.4	-30.8	nt
COc1ccc(-c2cc(C3CCN(c4cc(Cl)nc(N)n4)CC3)[nH]n2)cc1	94.9*	-5.7	2.8	-7.0	4.6	14.6
Cc1ccc(CSc2ncnc3c2cnn3Cc2ccccc2)cc1C	93.0*	5.9	1.0	-2.3	-0.8	-0.7
CC(=NNc1ccccn1)c1ccc(OC(F)F)cc1	92.6*	nt	nt	2.7	nt	nt
COc1cc(-c2c(-c3ccc4c(c3)OCO4)noc2-c2ccsc2)ccc1F	86.9*	-4.0	?	-5.7	-19.1	1.4
CC1CN(C(C)CO)C(=O)c2cccc(NS(=O)(=O)c3ccccc3)c2OC1CN(C)CC1CCCCC1 (stereo unspecified)	0.7	nt	nt	4.8	nt	nt
COc1cc(OC)c(C2SCCS2)c(OC)c1	-2.0	11.7	-0.2	-0.9	-8.6	-6.8
CCNc1nc(NC(C)C)nc(NS(=O)(=O)c2ccc(N)cc2)n1	12.0	-1.9	0.0	3.4	-29.4	-3.0
O=S(=O)(Nc1cccnc1)c1cccc(C(F)(F)F)c1	5.9	2.1	-0.6	3.5	-16.8	4.4
C#CCOCCOCCOCCNc1nc(N2CCN(C(=O)CCCCCCCCCCNC(=O)[C@@H](CCSC)n3cc(CCO)nn3)CC2)nc(N2CCN(C(=O)CCCCCCCCCCNC(=O)[C@H](CO)n3cc(CCCCCN)nn3)CC2)n1	nt	nt	84.5*	nt	-19.0	nt
COC(=O)C1=C(c2ccc(S(C)(=O)=O)cc2)C[C@@H]2CC[C@H]1N2C(=O)N1CCCCC1	nt	0.2	78.0*	nt	-17.7	-0.2
O=C(N/N=C/c1ccc(O)c2ncccc12)c1cccc(Br)c1	nt	1.9	104.9*	nt	13.1	-9.9
Oc1oc(-c2ccccc2)nc1C=Nc1nccs1	-3.0	nt	nt	4.6	nt	nt
CCOC(=O)c1ccc(N2CCCCC2)c(NS(=O)(=O)c2cccc(C(F)(F)F)c2)c1	88.3*	9.5	0.5	0.6	-29.6	12.8
CC=CC=CC(=O)N1CC2(CC(c3cccc(NC(=O)C(C)=CC)c3)=NO2)CC1C(N)=O (stereo unspecified)	-12.9	nt	nt	7.6	nt	nt
O=C(O)c1ccc(NC(=O)c2cn(-c3ccccc3)nc2-c2ccccc2)cc1	16.4	1.6	0.2	6.8	-26.4	-0.2
C=CCn1c(=O)c(C(=O)Nc2cccnc2)c(O)c2ccccc21	61.2	17.4	-0.6	98.8*	-4.3	1.6
O=C(O)c1cc(-c2ccc(N3CCOCC3)cc2)nn1-c1ccc(F)cc1F	2.9	3.2	40.0*	2.7	-19.7	7.7
O=c1c2ccccc2nc(/C=C/c2ccc([N+](=O)[O-])o2)n1CCCO	99.0*	10.8	0.1	113.5*	0.7	24.4
SMILES	ugtP null kill	CCHFV vOTU inh	PfHsp40 rescue	RN4220 kill	PrP UTR inh	PrPC surface inh
O=C(O)c1ccc(NC(=O)c2cn(-c3ccccc3)nc2-c2ccc(Br)cc2)cc1	32.9	8.7	69.5*	3.2	-13.0	4.9
N=C1/C(=C/c2cccn2-c2ccc([N+](=O)[O-])cc2)C(=O)N=C2SC=CN12	-9.2	4.6	-1.2	1.2	-24.8	-6.9
Cc1ccc(C=NNC(=O)COc2ccccc2-c2ccccc2)cc1	-18.9	nt	nt	1.0	nt	nt
CN(C)c1ccc(C=Cc2cc[n+](C)c3ccccc23)cc1	92.6*	nt	nt	94.7*	nt	nt
CCCCN1/C(=C/c2ccc3ccccc3[n+]2CC)Sc2ccccc21	nt	nt	128.2*	nt	-5.0	nt
CCOC(=O)c1ccc(-c2c(-c3ccc4c(c3)OCO4)noc2-c2ccsc2)cc1F	95.8*	0.0	-1.0	-9.8	-28.4	3.2
Cc1ccc2nc(SC(C)C(=O)N3CCCC3)[nH]c2c1 (stereo unspecified)	4.7	7.0	0.7	-1.3	-33.6	0.0
CC1CN(C(C)CO)C(=O)c2cccc(NC(=O)Nc3ccc(C(F)(F)F)cc3)c2OC1CN(C)S(C)(=O)=O (stereo unspecified)	-11.9	nt	nt	-0.7	nt	nt
Cn1ncc(C#N)c1N=CN1CCCCC1	4.1	nt	nt	1.5	nt	nt
COc1ccccc1C(=O)NCCC(=O)Nc1nc2ccccc2[nH]1	6.4	2.0	0.0	-0.3	-17.3	2.2
CCOn1c(=O)c(-c2cccc3ccccc23)[n+]([O-])c2ccccc21	5.1	11.5	0.2	6.2	-7.6	-36.2
CCCCSc1nc(C)cc(SCC(=O)N/N=C/c2cccc(OC)c2O)n1	nt	8.2	103.5*	nt	16.8	8.6
CC1c2cccc(O)c2C(O)=C2C(=O)[C@]3(O)C(O)=C(C(N)=O)C(=O)C(N(C)C)C3C(O)C21 (stereo partly specified)	99.4*	nt	nt	100.2*	nt	nt
CCOc1cc(S(=O)(=O)NC2CC(C)(C)NC(C)(C)C2)ccc1Cl	5.6	-14.9	123.4*	-0.1	3.6	9.1
O=C(NC1CCSc2ccccc21)c1cc([N+](=O)[O-])ccc1N1CCOCC1 (stereo unspecified)	3.4	6.9	35.8*	1.7	-3.0	-15.8
Cc1nn(C)c(C)c1C=NN=C1CCC2C3CCc4cc(O)ccc4C3CCC12C (stereo unspecified)	-4.9	nt	nt	-7.9	nt	nt
O=C(NNC(=O)c1cc(F)c(F)cc1Cl)c1ccc(NS(=O)(=O)c2cccs2)cc1	-2.0	0.8	1.1	0.7	nt	8.0
CC1CCCN(c2ccc(C(=O)Nc3nnc(C4CC4)s3)cc2[N+](=O)[O-])C1 (stereo unspecified)	0.2	8.2	-1.2	5.6	0.4	1.4
O=C(O)COc1ccc(C=Nn2c(COc3ccccc3)nc3ccccc3c2=O)cc1	-4.0	nt	nt	9.4	nt	nt
COc1ccc(/C=N/Nc2ccc([N+](=O)[O-])cc2)cc1O	nt	19.4	41.5*	nt	-70.4	-48.2
COc1cccc(C2c3[nH]c4ccccc4c3CCN2C(=O)Cn2cncn2)c1OC (stereo unspecified)	-8.0	-4.9	-0.1	-2.9	-32.0	-0.4
CCOc1cc(/C=C\[N+](=O)[O-])ccc1OCC(=O)N1CCOCC1	-7.9	1.6	34.9*	3.9	-3.0	1.9
CN1CCCC1CCNC(=O)c1cccc2c1C(=O)c1ccc(N3CCCC3)cc1S2(=O)=O (stereo unspecified)	0.6	nt	nt	6.6	nt	nt
O=C(O)CC/C(=N/Nc1ccc([N+](=O)[O-])cc1)C(=O)O	nt	-1.7	134.7*	nt	-20.1	9.6
CCN(CC)c1nc2ccccc2n(Cc2cccc(OC)c2)c1=O	91.0*	5.1	-0.4	-5.8	-1.7	-6.6

Screening results deposited in PubChem BioAssay by several laboratories.
